The results in this text go back to PubChem BioAssay (Tox21).

A short description of experiment [1]: qHTS assay to identify small molecule phospholipidosis (PLD) inducers (AID 1259344; active = well fitted curve in the direction sought with a large enough effect; an effect the other way counts as inactive or inconclusive; also: potency is read from the fitted curve at half-maximal effect). The gist of the method:
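Accumulated phospholipid, stained red by LipidTOX during 24 h compound treatment of HepG2 cells at 37 C, is quantified from images as pit number and intensity, normalised per cell using Hoechst-stained nuclei.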

Experiment [2] in a line: qHTS assay to identify small molecule HDAC inhibitors - cell viability counter screen (AID 1259365). Also: nearly all actives have a fitted effect of over 50% in size. Also: potency is read from the fitted curve at half-maximal effect. The gist of the method:
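Wild-type HCT-116 cells, 1,500/well, cultured overnight, then compound-treated 2 h at 37 C. Viability measured as ATP luminescence with CellTiter-Glo after 30 min at room temperature.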
A general note: qHTS replaces the single test concentration by a dilution series.

Experiment [3] in a line: qHTS assay to identify small molecule agonists of the sonic hedgehog signaling (Shh) pathway - cell viability counter screen (AID 1259366). Also: nearly all actives have a fitted effect of over 50% in size. Also: potency is read from the fitted curve at half-maximal effect. The gist of the method: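 NIH/3T3-derived Gli1-Luc reporter cells, 2,000 per well, received compound after 4 h and were treated about 23 h at 37C. Viability measured in the same wells by CellTiter-Fluor fluorescence after 1 h.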
The nature of experiment [4]: qHTS assay to identify small molecule antagonists of the sonic hedgehog signaling (Shh) pathway - cell viability counter screen (AID 1259367). Also: nearly all actives have a fitted effect of over 55% in size. Also: potency is read from the fitted curve at half-maximal effect. The gist of the method: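 CellTiter-Fluor signal in conditioned medium-stimulated 3T3 Gli1-Luc cells, 23 hr compound exposure, 37C.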
Experiment [5] is described as follows: qHTS assay to identify small molecule agonists of the sonic hedgehog signaling (Shh) pathway (AID 1259368; calls by dose curve;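 also: NIH/3T3-derived 3T3Gli1-Luc cells carrying a stable Gli1-driven firefly luciferase reporter; series mostly up to about 92 µM; % is scaled to controls: 0 for no effect and ±100 for the full control effect; nearly all actives have a fitted effect of over 15% in size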). The gist of the method:
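Read-out: firefly luciferase luminescence from a Gli1 response element reporter stably integrated in NIH/3T3-derived 3T3Gli1-Luc cells, measured 30 min at room temperature after reagent addition. Compound exposure lasted 24 hr at 37 C, 5% CO2.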

Experiment [6] can be described thus: qHTS assay to identify small molecule antagonists of the sonic hedgehog signaling (Shh) pathway (AID 1259369; calls by dose curve; also: nearly all actives have a fitted effect of over 45% in size; also: potency is read from the fitted curve at half-maximal effect; as to activity change, negative = inhibition: % is scaled to controls: 0 for no effect and ±100 for the full control effect). The gist of the method: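 Luminescence readout: firefly Luc under Gli1 response element in 3T3Gli1-Luc cells (NIH/3T3 clone). Antagonist mode, stimulation by conditioned medium; compound exposure 24hr at 37 C, 5% CO2.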
The nature of experiment [7]: qHTS assay to identify small molecule agonists of the androgen receptor (AR) signaling pathway in the presence of an antagonist - cell viability counter screen (AID 1259379). Also: nearly all actives have a fitted effect of over 25% in size. Also: potency is read from the fitted curve at half-maximal effect. The gist of the method: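 Viability counter screen: CellTiter-Fluor fluorescence, measured in the same wells as the luciferase read-out. MDA-kb2 cells, 3,000/well, with nilutamide at 3.0uM final and compounds at 15 concentrations, 16 hr at 37C, 0% CO2.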

Experiment [8] can be described thus: qHTS assay to identify small molecule antagonists of the estrogen receptor beta (ER-beta) signaling pathway - cell viability counter screen (AID 1259382). Also: nearly all actives have a fitted effect of over 55% in size. Also: potency is read from the fitted curve at half-maximal effect. The gist of the method: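 Luminescent ATP read-out (CellTiter-Glo, 30 min, RT) taken in the same wells as the bla reporter assay. HEK293T ER-beta-UAS-bla cells in 2% charcoal-stripped FBS were exposed to compounds with 1nM E2 for 16 hr at 37C.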

In experiment [9] the target is Estrogen receptor (Homo sapiens) (UniProt P03372). In words: qHTS assay to identify small molecule agonists of the estrogen receptor alpha (ER-alpha) signaling pathway in the presence of an antagonist (AID 1259383; calls by dose curve; also: nearly all actives have a fitted effect of over 15% in size; also: potency is read from the fitted curve at half-maximal effect). The gist of the method: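 Luciferase luminescence (ONE-Glo, 30min at room temperature) measured in VM7Luc4E2 cells after 22hr compound exposure at 15 concentrations, with 10.0nM ICI-182,780 final present; cells express endogenous ER-alpha and carry four EREs upstream of luciferase.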
Chain of Estrogen receptor (Homo sapiens) (P03372 whole entry, looked up): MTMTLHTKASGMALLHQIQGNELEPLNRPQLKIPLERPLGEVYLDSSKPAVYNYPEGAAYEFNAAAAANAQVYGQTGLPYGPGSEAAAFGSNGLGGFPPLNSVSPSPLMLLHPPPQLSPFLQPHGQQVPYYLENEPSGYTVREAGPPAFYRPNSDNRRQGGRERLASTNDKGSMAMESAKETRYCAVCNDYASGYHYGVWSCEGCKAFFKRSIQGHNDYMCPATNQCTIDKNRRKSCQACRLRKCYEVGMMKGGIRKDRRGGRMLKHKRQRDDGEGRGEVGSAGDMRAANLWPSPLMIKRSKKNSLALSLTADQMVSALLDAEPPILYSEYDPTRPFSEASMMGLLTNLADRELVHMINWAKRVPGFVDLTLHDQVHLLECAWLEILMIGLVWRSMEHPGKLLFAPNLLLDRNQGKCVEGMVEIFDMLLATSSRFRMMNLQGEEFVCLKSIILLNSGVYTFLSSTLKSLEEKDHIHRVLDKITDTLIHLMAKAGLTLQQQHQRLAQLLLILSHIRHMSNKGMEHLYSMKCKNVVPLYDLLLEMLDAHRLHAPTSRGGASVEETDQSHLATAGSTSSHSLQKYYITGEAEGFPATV

A short description of experiment [10]: qHTS assay to identify small molecule agonists of the estrogen receptor alpha (ER-alpha) signaling pathway in the presence of an antagonist - cell viability counter screen (AID 1259386). Also: nearly all actives have a fitted effect of over 30% in size. Also: potency is read from the fitted curve at half-maximal effect. The gist of the method: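 Read-out: CellTiter-Fluor fluorescence after 1hr reagent incubation, measured in the same wells as the luciferase readout. VM7Luc4E2 cells were exposed to 15 compound concentrations with 10.0nM ICI-182,780 for 22hr at 37C.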

The target in experiment [11] is Androgen receptor (Homo sapiens) (UniProt P10275). The experiment can be described thus: qHTS assay to identify small molecule antagonists of the androgen receptor (AR) signaling pathway using the MDA cell line in the presence of 0.5 nM R1881 (AID 1259243). Also: % is scaled to controls: 0 for no effect and ±100 for the full control effect; nearly all actives have a fitted effect of over 50% in size. The gist of the method: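 MDA-kb2, MMTV-luc (AR/GR elements); 3,000 cells/well; cpd + 0.5 nM R1881 final; 16 hr 37C, 0% CO2; ONE-Glo 30 min RT; luminescence.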
Chain of Androgen receptor (Homo sapiens) (P10275 whole entry, looked up): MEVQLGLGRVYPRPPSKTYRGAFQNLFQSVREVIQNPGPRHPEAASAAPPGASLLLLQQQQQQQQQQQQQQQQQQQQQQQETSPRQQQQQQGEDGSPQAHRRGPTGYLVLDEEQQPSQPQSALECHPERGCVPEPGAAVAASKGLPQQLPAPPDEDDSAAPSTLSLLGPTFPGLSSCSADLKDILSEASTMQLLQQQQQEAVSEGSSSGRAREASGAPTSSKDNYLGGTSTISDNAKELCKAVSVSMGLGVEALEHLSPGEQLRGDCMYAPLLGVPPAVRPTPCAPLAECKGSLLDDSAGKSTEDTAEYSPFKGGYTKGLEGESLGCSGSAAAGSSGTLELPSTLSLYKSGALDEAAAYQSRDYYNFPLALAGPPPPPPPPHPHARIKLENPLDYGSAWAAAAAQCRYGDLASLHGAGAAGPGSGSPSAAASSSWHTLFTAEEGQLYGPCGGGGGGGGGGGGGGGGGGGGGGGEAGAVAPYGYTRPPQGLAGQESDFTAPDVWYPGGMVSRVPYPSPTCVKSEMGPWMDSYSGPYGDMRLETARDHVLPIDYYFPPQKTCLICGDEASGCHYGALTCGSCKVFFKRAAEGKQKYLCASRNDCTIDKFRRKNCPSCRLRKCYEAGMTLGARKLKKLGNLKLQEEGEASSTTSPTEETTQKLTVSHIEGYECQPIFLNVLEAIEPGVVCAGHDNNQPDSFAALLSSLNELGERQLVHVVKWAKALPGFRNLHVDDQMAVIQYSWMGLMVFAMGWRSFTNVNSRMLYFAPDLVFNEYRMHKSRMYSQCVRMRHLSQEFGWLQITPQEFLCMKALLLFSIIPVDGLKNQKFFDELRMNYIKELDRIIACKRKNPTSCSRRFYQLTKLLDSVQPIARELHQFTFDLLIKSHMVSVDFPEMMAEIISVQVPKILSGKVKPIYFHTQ

The target in experiment [12] is Estrogen receptor (Homo sapiens) (UniProt P03372). In words: qHTS assay to identify small molecule antagonists of the estrogen receptor alpha (ER-alpha) signaling pathway using the BG1 cell line in the presence of 0.1 nM 17-beta-estradiol (AID 1259244). Also: potency is read from the fitted curve at half-maximal effect; nearly all actives have a fitted effect of over 50% in size. The gist of the method: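 Luminescence after ONE-Glo (30 min, room temperature) measured ERE-luciferase activity in VM7Luc4E2 cells treated 22 h with compound and 0.1 nM final 17beta-estradiol as stimulator.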

A short description of experiment [13]: qHTS assay to identify small molecule HDAC inhibitors (AID 1259364). Also: potency is read from the fitted curve at half-maximal effect.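 Also: wild-type HCT-116 cells with endogenous class I/II HDAC activity; nearly all actives have a fitted effect of over 45% in size.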 As to activity change, negative = inhibition: top concentration of the series differs between compounds; % is scaled to controls: 0 for no effect and ±100 for the full control effect. The gist of the method: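 HCT-116 (wild type), 1,500 cells/well, overnight; compound 2 hr 37C 5% CO2; HDAC-Glo I/II reagent 30 min RT; luminescence readout.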
Experiment [14] is described as follows: qHTS assay to identify small molecule agonists of the estrogen receptor beta (ER-beta) signaling pathway - cell viability counter screen (AID 1259380). Also: nearly all actives have a fitted effect of over 30% in size. Also: potency is read from the fitted curve at half-maximal effect. The gist of the method: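 Luminescence read-out (CellTiter-Glo, 30 min, room temp) taken in the same wells as the beta-lactamase reporter assay; ER-beta-UAS-bla HEK293T cells exposed to DMSO-dissolved compounds for 16 hr at 37C in 2% charcoal-stripped FBS medium.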

In experiment [15] the target is Androgen receptor (Homo sapiens) (UniProt P10275). In words: qHTS assay to identify small molecule agonists of the androgen receptor (AR) signaling pathway in the presence of an antagonist (AID 1259381; calls by dose curve; also: potency is read from the fitted curve at half-maximal effect; nearly all actives have a fitted effect of over 15% in size). The gist of the method:
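Luciferase read-out (ONE-Glo, 30min room temperature) in MDA-kb2 MMTV-reporter cells; agonist mode run in presence of AR antagonist nilutamide, 3.0uM final. Compounds tested as 15-point series, 16hr exposure at 37C, 0% CO2.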

The nature of experiment [16]: qHTS assay to identify small molecule agonists or antagonists of the thyroid stimulating hormone receptor (TSHR) signaling pathway - wild type cell line counter screen (AID 1259384; calls by dose curve; also: % is scaled to controls: 0 for no effect and ±100 for the full control effect). The gist of the method:
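Counter screen in untransfected Hek293: compounds (15-point titration, triplicate) plus phosphodiesterase inhibitor Ro20-1724 added after 18 h plating; 30 min RT. Intracellular cAMP via competitive d2/cryptate immunoassay, 1 h incubation.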

Experiment [17] can be described thus: qHTS assay to identify small molecule antagonists of the androgen receptor (AR) signaling pathway using the MDA cell line in the presence of 0.5 nM R1881 - cell viability counter screen (AID 1259242). Also: nearly all actives have a fitted effect of over 45% in size. Also: potency is read from the fitted curve at half-maximal effect. The gist of the method: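 Live-cell protease fluorescence, CellTiter-Fluor, 30 min at 37C. Cells: MDA-kb2, 3,000/well, preincubated 5 hr. Compounds plus 0.5 nM R1881 final, 16 hr, 37C, 0% CO2.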

Experiment [18] has as its target Thyrotropin receptor (Homo sapiens) (UniProt P16473). The experiment can be described thus: qHTS assay to identify small molecule antagonists of the thyroid stimulating hormone receptor (TSHR) signaling pathway (AID 1259385; calls by dose curve; also: % is scaled to controls: 0 for no effect and ±100 for the full control effect; nearly all actives have a fitted effect of over 20% in size). The gist of the method: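 Antagonist mode: compound-treated TSHR-expressing HEK293 cells were stimulated with 1.5 ng/mL TSH (final) in presence of Ro20-1724 for 30 min at RT. HTRF cAMP detection after 1 h; each compound tested at 15 concentrations, triplicate.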

“And” between values parts separate entries of the source, which are not always exact repeats. Equal values may be shown once. Inconclusive results are not listed. Some structures have more than one record in an assay (separate samples or runs), and their calls can disagree. The source made the active and inactive calls. Unless noted, calls follow the shape of the dose curve; as a rule, active = well fitted curve in the direction sought with a large enough effect in the repeat runs; inconclusive = weak or mixed curves; inactive = no such curve, though single readings can be large; an effect the other way counts as inactive or inconclusive.

Chain of Thyrotropin receptor (Homo sapiens) (P16473 whole entry, looked up): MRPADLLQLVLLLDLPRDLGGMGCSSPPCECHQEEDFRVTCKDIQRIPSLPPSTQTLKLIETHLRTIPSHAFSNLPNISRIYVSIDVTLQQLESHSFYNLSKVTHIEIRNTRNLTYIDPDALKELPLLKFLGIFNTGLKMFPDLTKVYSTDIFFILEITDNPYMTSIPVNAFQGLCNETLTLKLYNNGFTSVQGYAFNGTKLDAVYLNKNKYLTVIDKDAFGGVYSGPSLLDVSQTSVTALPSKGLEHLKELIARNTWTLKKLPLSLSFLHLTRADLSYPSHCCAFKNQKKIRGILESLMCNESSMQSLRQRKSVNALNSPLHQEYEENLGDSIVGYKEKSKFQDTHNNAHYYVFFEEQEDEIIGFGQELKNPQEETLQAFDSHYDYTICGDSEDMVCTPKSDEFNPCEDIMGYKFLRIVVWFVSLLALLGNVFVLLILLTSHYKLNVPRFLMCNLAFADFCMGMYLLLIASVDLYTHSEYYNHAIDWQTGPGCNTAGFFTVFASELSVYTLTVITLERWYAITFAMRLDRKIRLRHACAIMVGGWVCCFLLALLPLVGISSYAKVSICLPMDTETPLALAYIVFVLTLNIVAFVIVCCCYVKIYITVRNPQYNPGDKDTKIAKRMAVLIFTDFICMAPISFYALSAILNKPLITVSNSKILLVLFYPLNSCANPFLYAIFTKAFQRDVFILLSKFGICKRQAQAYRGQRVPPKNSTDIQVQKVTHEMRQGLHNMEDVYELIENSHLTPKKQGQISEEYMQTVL

With `Nc1ccc(O)c([N+](=O)[O-])c1`, the Potency result in experiment [1], in [2], in experiment [8] and in experiment [9] was “inactive” in each case. Also, the Potency was 43.3 µM (active) in [3]; 30.6 µM (active) in experiment [4]; 13.5 µM (active) in experiment [6]; 27.3 µM (active) in [7]; 43.3 µM (active) in experiment [10]. The call in experiment [5] was inactive.
Take `Nc1ccc2c(c1)CN1C(=O)c3ccccc3C1=N2`: the activity, negative = inhibition in experiment [11] is 57.2% [at 19 µM] (inactive). The Potency is 3.26 µM (active) in experiment [12]; 0.326 µM (active) in experiment [13]; 11.6 µM (active) in [2]; 5.8 µM (active) in experiment [14]; 0.231 µM (active) in experiment [15]; 0.092 µM (active) in [9]. Also, the activity change, negative = inhibition in experiment [6] is -44.1% [at 19 µM] (inactive). In experiment [16], the cAMP activity change is -1.34% [at 18.9 µM, stronger effect = higher value] (inactive).
Take `CC1(C)S[C@@H]2[C@H](NC(=O)[C@H](N)c3ccccc3)C(=O)N2[C@H]1C(=O)O`: the Potency result in experiment [17], in experiment [13], in [2], in experiment [3], in experiment [4] and in [6] was “inactive” throughout. Besides, the Potency result in [7], in experiment [14], in experiment [8], in [16], in experiment [18] and in experiment [10] was “inactive” each time. Also, the result in experiment [5] was inactive.
As for `CCCCCCCCCCCC[N+](C)(C)Cc1ccccc1`, the Potency in experiment [17] was 47.6 µM (active) and 37.4 µM (active) and 13.3 µM (active); in experiment [3] it was 53.4 µM (active) and 52.8 µM (active) and 16.8 µM (active); in [4], 66.4 µM (active); in [6] it was 2.13 µM (active) and 419 nM (active) and 3.76 µM (active); in [7], 23.9 µM (active) and 33.3 µM (active) and 26.6 µM (active); in experiment [14] it was 30 µM (active) and 29.7 µM (active) and 10.6 µM (active). The Potency was 26.8 µM (active) and 37.4 µM (active) and 11.9 µM (active) in experiment [8]; 67.3 µM (active) and 74.5 µM (active) and inactive in experiment [10]. In addition, the Potency entry in [1], in experiment [13], in experiment [16] and in experiment [18] was “inactive” in each case. The compound was classed as inactive in experiment [5].
For `CCCC[P+](CCCC)(CCCC)CCCC`, the Potency result in experiment [17], in [13], in [3], in experiment [4], in experiment [6] and in [8] was “inactive” in each case. Further, the Potency result in experiment [16], in experiment [18] and in experiment [10] was “inactive” each time. The compound was called inactive in [5]. Besides, the Potency in experiment [7] was 60.9 µM (active) and 62.3 µM (active) and 61.1 µM (active).
For `Cn1c(=O)c2c(ncn2C)n(C)c1=O`, the Potency entry in [17], in experiment [1], in experiment [13], in [3], in experiment [14] and in experiment [8] was “inactive” each time. For the same compound, the Potency is 55.1 µM (active) and inactive in experiment [4]; 17.4 µM (active) and inactive in experiment [6]; 55.1 µM (active) and inactive in experiment [7]; 61.9 µM (active) and inactive in [10]. In experiment [5], the compound was called inactive.
Turning to `F[B-](F)(F)F`, the Potency entry in experiment [17], in experiment [13], in experiment [3], in experiment [4], in experiment [6] and in experiment [7] was “inactive” throughout. Further, the Potency entry in experiment [8], in experiment [16], in experiment [18] and in experiment [10] was “inactive” each time. In addition, the compound was called inactive in [5]. The Potency entry in experiment [14] is “inactive and 62 µM (active)”.
Consider `CN[C@H]1CC[C@@H](c2ccc(Cl)c(Cl)c2)c2ccccc21`, for which the Potency in experiment [1] is 2.82 µM (active); in experiment [6], 18.8 µM (active); in experiment [14], 29.8 µM (active); in experiment [8] it was 18.8 µM (active). Also, the Potency entry in experiment [13], in [3], in [4], in experiment [7], in experiment [9] and in experiment [16] was “inactive” throughout. The Potency result in experiment [18] and in [10] was “inactive” in each case. The call in [5] was inactive.
On to `NC(=O)n1c(O)c(C(=O)c2cccs2)c2cc(Cl)ccc21`, for which the Potency was 13.3 µM (active) in experiment [12], 10.6 µM (active) in [6], 29.8 µM (active) in [7] and 29.8 µM (active) in [10]. The Potency entry in [1], in experiment [13], in experiment [8], in [9], in experiment [16] and in experiment [18] was “inactive” each time. Further, the compound was classed as inactive in experiment [5].
